Consider 104 molecules from PubChem BioAssay AID624202 (National Center for Advancing Translational Sciences (NCATS), 2012).

The structures appear in SMILES notation. About 4,000 (1.1%) of roughly 380,000 compounds were called active. Entries that show only a call come without a potency. Inconclusive results (about 3%) are left out. This is one part of a sample in which actives are shown more often than they occur. The call rests on the fitted dose curve; in most records, active means well fitted activation curve with a large enough effect; inconclusive means small, poorly fitted or top-dose-only effect; inactive means no such curve, though single readings can be large or run the other way.
Potency means the concentration at half of the fitted maximal effect.

The test is described as follows: qHTS Assay to Identify Small Molecule Activators of BRCA1 Expression. Further: nearly all actives have a fitted effect of over 80% in size. Conditions: MCF7-BRCA1-FFLuc reporter, luminescence, 48 h; series mostly up to 46.1 µM. An outline of the steps:
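Reporter cells (MCF7, BRCA1 promoter-firefly luciferase) received library compounds across a concentration series for 48 h. End-point luminescence was measured and concentration-effect curves derived after normalization.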
(In qHTS, concentration-response curves come from the screen itself.)
For the molecule `COC(=O)c1ccc(/C=C/c2c(-c3ccc(OC)cc3)sc3ccccc23)cc1`, the Potency entry is “inactive”.

With `O=C(Nc1ccc(CSc2ccccc2)cc1)c1ccc(CN2CCOCC2)cc1`, the Potency entry is “inactive”. For `CCN1C(=O)/C(=C2\SC(N3CCCCC3)=NC2=O)c2ccccc21`, the Potency was 10 µM (active). In the case of `Cc1ccc(CSc2nnc(-c3cnccn3)n2C)cc1` it was “inactive”; in that of `COC(=O)[C@H](Cc1ccccc1)NC(=O)Nc1ccc(S(N)(=O)=O)cc1`, “inactive”; in that of `Cc1nc(COc2cccc(Cl)c2)sc1C(=O)/C=C/N(C)C`, “inactive”. In the case of `CCOc1ccc(NC(=O)c2ccc(NC(=O)COC(=O)c3ccc(NC(=O)CC#N)cc3)cc2)cc1` it was 2.82 µM (active); in that of `COc1ccc2nc(SCC(=O)Nc3c(C)cc(C)cc3C)[nH]c2c1`, “inactive”. In the case of `CC(C)c1ccc2oc(-c3cc(NC(=O)c4cccs4)ccc3Cl)nc2c1` it was “inactive”; in that of `Cc1cccc(N2CCN(C(=O)c3cc4c(=O)oc5ccccc5c4s3)CC2C)c1` (centres undefined), “inactive”; in that of `Cc1ccc(/C=N/NC(=S)NC2CCCCC2)o1`, 4.47 µM (active). Consider `COc1ccc(CN(Cc2ccccc2)C(=O)c2ccc(O)cc2)cc1COc1ccc(NC(C)=O)cc1`, for which the Potency entry was “inactive”. As for `C=CCNC(=O)c1cc(-c2ccccc2O)on1`, the figure is 5.62 µM (active). As for `Cc1[nH]c2ccccc2c1C(=O)C(=O)N(C)c1ccccc1`, the entry is “inactive”; as for `CCc1c(C)sc(NC(=O)c2cccs2)c1C(N)=O`, 3.55 µM (active); as for `CC(=O)NN=C(C)c1ccc(NC(=O)C2CC2)cc1`, “inactive”. As for `COc1ccc(C2Nc3ccc(NC(=O)COC(C)=O)cc3C(=O)N2Cc2ccccc2)cc1COc1ccc(NC(C)=O)cc1` (centres undefined), the entry is “inactive”.

In the case of `CC(=O)c1ccc(NC(=O)CCc2nc(-c3ccc(C)cc3)no2)cc1`, the Potency result was “inactive”. In the case of `Nc1ccc(N=Nc2ccccc2Cl)c(N)n1` it was 3.55 µM (active); in that of `O=C(Nc1ccccc1C(=O)N1CCCCC1)c1ccco1`, “inactive”; in that of `O=C(COC(=O)c1ccccn1)NNC(=O)c1ccc([N+](=O)[O-])cc1`, “inactive”. As for `O=C(Nc1ccc(F)cc1F)c1ccc2c(=O)n3c(nc2c1)CCCCC3`, the entry is “inactive”; as for `Cc1ccc(C)c(C(C)NC(=O)C2CCCO2)c1` (centres undefined), “inactive”. As to `CCN(CC)C(=O)CSc1nnc(-c2cccc(OC)c2)o1`, the Potency is 11.2 µM (active). On to `Cc1c(C)c(C)c(S(=O)(=O)NCCc2ccccn2)c(C)c1C`, for which the Potency result was “inactive”. In the case of `COC(=O)c1ccc(CSc2nncn2N)cc1`, the Potency entry is “inactive”. With `CN(C(=O)CSc1nc2ccccc2n1Cc1ccccc1C#N)c1ccccc1`, the Potency result is “inactive”. As for `O=C(NCc1ccccn1)c1cc(-c2ccccc2Cl)on1`, the figure is 10 µM (active); as for `CCOc1ccc(CCNC(=O)c2cc3c(=O)n(C)c4ccccc4c3n2C)cc1`, “inactive”. As for `Cc1ccc(-c2nc3ccc(Cl)cn3c2Cc2ccccc2)cc1`, the figure is 10 µM (active); as for `O=S(=O)(NCCOc1cccc2cccnc12)c1ccc(F)cc1`, “inactive”; as for `COc1c(Cl)cc(Cl)cc1C(=O)Nc1cccc2cccnc12`, “inactive”. As for `N#CC(=C1CCCC1)c1nc(-c2ccc(Cl)cc2)cs1`, the figure is 6.31 µM (active).

Turning to `COc1cccc(CC(=O)OCC(=O)NCc2ccc3c(c2)OCO3)c1`, the Potency result was “inactive”.

Take `O=C(CSc1ccccc1)Nc1ccc(NC(=O)c2ccco2)cc1`: the Potency is 11.2 µM (active). In the case of `COc1ccccc1CNC(=O)CCn1c(=O)c2ccccc2n(CC(=O)Nc2cccc(Cl)c2)c1=O` it was “inactive”; in that of `O=C(Nc1ccc(F)cc1F)c1cnn(-c2ccc(F)cc2)c1-n1cccc1`, “inactive”; in that of `CCOC(=O)N1CCN(S(=O)(=O)c2ccc(C(=O)Nc3ccc(F)cc3F)cc2)CC1`, “inactive”.

Turning to `SCc1nc2ccc(Cl)cc2[nH]1`, the Potency result was “inactive”. As for `Cc1ccnc(NC(=O)c2ccc(NC(=O)c3ccco3)cc2)c1`, the figure is 11.2 µM (active); as for `Cc1ccc(C)c(N2CCN(C(=O)CCc3c(C)nc4c(c3C)c(=O)n(C)c(=O)n4C)CC2)c1`, “inactive”. As for `COc1ccc(NC(=O)Cn2c(=O)cc(C)c3c(C)nn(-c4cccc(Cl)c4C)c32)cc1OC`, the entry is “inactive”; as for `CN(CC(=O)Nc1cccc(C(F)(F)F)c1)S(=O)(=O)c1cccs1`, “inactive”; as for `CCn1c2ccc(F)cc2c2nnc(SCCN3CCOCC3)nc21`, “inactive”. In the case of `CCCCN1CC(c2nc3ccccc3n2CCCCOc2ccc(C)cc2C)CC1=O` (centres undefined) it was “inactive”; in that of `Oc1ccc(Br)cc1C1C=C(c2ccc3c(c2)OCO3)NC(c2ccc(Cl)cc2)N1` (centres undefined), “inactive”.

As for `C/C(N)=C(/C#N)C(=O)COC(=O)c1cc(-c2cccc(Br)c2)nc2ccccc12`, the Potency result was “inactive”. For `CCN(CC(=O)NCCc1ccccc1)S(=O)(=O)c1ccc(C)cc1`, the Potency result is “inactive”. In the case of `CC(C)CNC(=O)C(=O)Nc1ccc(N(C)C)cc1` it was 2.24 µM (active); in that of `CN(N=O)c1ccc(C=C2c3ccccc3-c3ccccc32)cc1`, “inactive”; in that of `CCC(=O)N1N=C(c2ccc(OC)cc2)CC1c1cn(-c2ccccc2)nc1-c1cccs1` (centres undefined), “inactive”. As to `CC1CC(C)CN(c2oc(-c3ccc(OCc4ccc(Cl)cc4)cc3)nc2C#N)C1` (centres undefined), the Potency result is “inactive”. In the case of `COc1ccc(CCn2c3c(c(=O)[nH]c2=S)CN(C(C)C)CN3)cc1OC` it was “inactive”; in that of `CCOC(=O)c1cc(OC(=O)c2ccccc2Cl)n(-c2ccccc2)n1`, “inactive”. As to `CCN(C(=O)Cn1cnc2sc(C)c(S(=O)(=O)N3CCN(c4ncccn4)CC3)c2c1=O)c1ccccc1F`, the Potency result is “inactive”. Regarding `CCN(CCCNC(=O)c1c(C)oc2ncn(CC(C)C)c(=O)c12)Cc1ccccc1`, the Potency result is “inactive”.

`CCS(=O)(=O)N1CCc2cc(C(=O)NCc3ccc(C)cc3)ccc21`: the Potency entry was “inactive”. As for `COc1cc(OC)c(C2C=C(C(=O)O)Nc3ncnn32)cc1OC` (centres undefined), the entry is “inactive”. In the case of `O=C(N/N=C/c1c[nH]c2ccccc12)c1ccccc1O` it was 8.91 µM (active).

Regarding `CCCCNC(=O)c1ccc2c(c1)NC(=O)C(C(C)C)N2` (centres undefined), the Potency entry is “inactive”.

Turning to `COc1cc2[nH]c(=O)n(Cc3ccc(C(=O)NCc4ccc(C)cc4)cc3)c(=O)c2cc1OC`, the Potency result was “inactive”.

`S=c1[nH]c(=S)c2n[nH]nc2[nH]1`: the Potency result was “inactive”. In the case of `CN(C)/C=C/C(=O)c1cnc2sccn2c1=O` it was “inactive”; in that of `CN(C)Cc1c(O)ccc2c(=O)c(-c3ccccc3Cl)coc12`, “inactive”; in that of `O=C(Nc1ccc2nc(SCCOc3ccccc3)sc2c1)c1ccco1`, “inactive”. As for `Cc1nc2c(-c3ccccc3)c(C)nn2c(C)c1CCC(=O)NCCc1ccccc1`, the entry is “inactive”; as for `CCOc1ccc(NC(=O)Nc2cc(C)on2)cc1`, 7.94 µM (active). In the case of `O=C(CCC(=O)c1cccs1)NC1CCCCCC1` it was “inactive”; in that of `Cc1ccn(-c2cccc(-n3ccc(C)n3)n2)n1`, 12.6 µM (active). Turning to `C[N+]1(CC(=O)c2cccs2)CCOCC1`, the Potency result was “inactive”. In the case of `CN(CCC#N)c1ccc(C=O)cc1` it was “inactive”. As for `O=C(NCCc1cccc(F)c1)C1CCCN(c2nc3ccccc3s2)C1` (centres undefined), the entry is “inactive”; as for `C=CCNC(=O)c1ccc2nc(-c3ccco3)c(-c3ccco3)nc2c1`, “inactive”; as for `CC(C)CC(CC(C)C)=NNC(=O)c1ccc(CSc2nncn2C)cc1`, “inactive”. As for `COc1ccc(-c2ocnc2C(=O)Nc2ccc3c(c2)CCC3)cc1`, the entry is “inactive”; as for `CC1CCN(Cc2nc(-c3ccc(Cl)cc3)no2)CC1`, 8.91 µM (active); as for `COc1ccc(COCC(O)CN2CCC(C(N)=O)CC2)cc1` (centres undefined), “inactive”. In the case of `COc1ccc(S(=O)(=O)Nc2cccc3cccnc23)c(N)c1`, the Potency entry was “inactive”. As for `O=C(c1ccc2c(=O)n(Cc3ccco3)c(=S)[nH]c2c1)N1CCCC1`, the entry is “inactive”. As for `CCOc1ccc(CNC(=O)c2ccc3c(c2)nnn3C2CCCC2)cc1`, the entry is “inactive”; as for `COc1ccc2c(c1)c(=O)c(C(=O)c1ccccc1)cn2CC(=O)Nc1ccc2c(c1)OCCO2`, “inactive”; as for `Cn1ccc(NC(=O)Nc2ccc(Cl)cc2)n1`, 7.08 µM (active).

With `Cc1cc(C)c(NC(=O)Cn2c(SCC(=O)NCc3ccccc3)nc3ccccc32)c(C)c1`, the Potency entry is “inactive”. As for `Cc1cc(Nc2cccc(C(F)(F)F)c2)nc2ccc(NC(=O)c3ccc(=O)[nH]c3)cc12`, the entry is “inactive”; as for `Cc1cc(C)cc(NC(=O)CSc2ccccc2)c1`, “inactive”; as for `COc1ccccc1CNc1nccn(-c2ccc(F)cc2)c1=O`, “inactive”. In the case of `COc1ccc(Cl)cc1S(=O)(=O)Nc1cccc(C(=O)O)c1` it was “inactive”.

`CCCN1CNC(=S)N(CCc2ccccc2)C1`: the Potency entry is “inactive”. As for `C=CCNC(=O)c1ccccc1SCc1c(C)noc1C`, the entry is “inactive”; as for `Fc1ccc2nc(N3CCCCC3)sc2c1`, 4.47 µM (active). Take `CN(C)CCCn1c(-c2ccc(Cl)cc2)csc1=Nc1ccccc1`: the Potency result was “inactive”. For the molecule `CSc1cccc(NC(=O)CN2C(=O)CCc3cc(S(=O)(=O)N4CCCCC4)ccc32)c1`, the Potency entry was “inactive”. In the case of `O=C(NCC1CCCO1)c1cc2c(s1)CCCC2` (centres undefined) it was 5.62 µM (active); in that of `Cc1snc(SCc2c(F)cccc2Cl)c1C#N`, “inactive”. In the case of `CCc1nc2c(cnn2-c2ccc(C)cc2)c(=O)n1-c1ccc(C)cc1` it was “inactive”; in that of `Cc1nn(C(=O)c2c(F)cccc2F)c(C)c1S(=O)(=O)N1CCOCC1`, “inactive”; in that of `Cc1cc(C(=O)NCCc2ccc(Cl)cc2)c(C)o1`, 8.91 µM (active). As for `O=C(Nc1ccc2nc(SCCOc3ccccc3Cl)sc2c1)c1ccco1`, the entry is “inactive”; as for `C(=Nc1ccc(/C=C/c2ccnc3ccccc23)cc1)Nc1ccc(/C=C/c2ccnc3ccccc23)cc1`, “inactive”.

In the case of `CCOC(=O)CNc1nc(Cl)nc(Nc2ccccc2)n1`, the Potency is 15.8 µM (active). As for `CC(=O)N1CCc2cc(Br)cc(S(=O)(=O)CCC(=O)NCCc3ccc(Cl)cc3)c21`, the entry is “inactive”; as for `COc1ccc(Cc2nc3ccc(C(=O)NCC4CCOCC4)cc3o2)cc1OC`, “inactive”. On to `CC1=C(C(=O)Nc2ccccc2)C(c2ccc(C)cc2)n2nc(SCc3ccccc3C)nc2N1` (centres undefined), for which the Potency entry is “inactive”. As for `CC(=O)Nc1cccc(NC(=O)CSc2nccn2Cc2ccc(F)cc2)c1`, the entry is “inactive”.
